Source: PubChem
Only a selection was taken, and hits are over-represented in it overall.
PKM2 activator: increases activity of human pyruvate kinase M2; P14618; purified PKM2, Kinase-Glo ATP luminescence, activation; response scale: 0% is enzyme alone, no compound; Potency, µM (titrated, usually from 57.5 µM), without a hit: top-dose activation, actives largely listed as activators; hit rate 0.34% among 260,000; AID 1631; also: nearly all actives have a fitted effect of over 55% in size
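Kinase-Glo luminescence reports ATP generated from ADP (0.1 mM) and PEP (0.5 mM) by purified hPK-M2 after 1 h at room temperature, pH 7.2 imidazole buffer; intermediate enzyme activity allows detecting inhibitors and activators.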
BLM inh: inhibitors of human Bloom syndrome helicase BLM. recombinant BLM DNA unwinding, fluorescence dequenching. P54132. Potency, µM (top dose mostly 56.1 µM), without a hit: at the top dose activity change, negative = inhibition, actives largely listed as inhibitors. hit rate 0.2% among 350,000;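 also: plate controls were vehicle for no effect and no enzyme for full effect; nearly all actives have a fitted effect of over 35% in size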
APE1 inh-1: blocks human APE1 abasic DNA cleavage. P27695. recombinant APE1, TAMRA/BHQ-2 abasic DNA cleavage fluorescence. Potency, µM (top dose mostly 65.8 µM), without a hit: at the highest dose activity change, negative = inhibition, usual class: inhibitors. hit rate 0.35% among 350,000. AID 2517;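 also: plate controls were vehicle for no effect and reference inhibitor for full effect; nearly all actives have a fitted effect of over 55% in size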
Target sequence (P27695 whole entry, looked up): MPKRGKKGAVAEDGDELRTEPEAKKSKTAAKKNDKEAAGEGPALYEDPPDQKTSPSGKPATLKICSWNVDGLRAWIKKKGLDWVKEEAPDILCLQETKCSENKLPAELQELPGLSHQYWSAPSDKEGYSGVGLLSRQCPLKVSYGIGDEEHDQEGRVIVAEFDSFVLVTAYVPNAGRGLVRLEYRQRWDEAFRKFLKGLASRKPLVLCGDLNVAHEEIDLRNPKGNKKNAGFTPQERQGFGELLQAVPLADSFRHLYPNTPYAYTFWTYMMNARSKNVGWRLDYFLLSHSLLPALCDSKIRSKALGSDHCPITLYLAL
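Enzyme (0.75 nM final) and test compound are incubated 15 min at room temperature before adding 50 nM quenched THF abasic-site duplex. Cleavage dequenches TAMRA, followed at 525/598 nm over three reads one minute apart.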
RECQ1 helicase: inhibitors of human RECQ1 DNA helicase | Potency, µM (titrated, usually from 57.3 µM), for the others: top-dose activity, negative = inhibition, hits mostly inhibitors | AID 2549 | RECQ1 DNA unwinding, red fluorescence kinetic read | hit rate 0.54% among 240,000 | P46063;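 also: plate controls were vehicle for no effect and no enzyme for full effect; nearly all actives have a fitted effect of over 30% in size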
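50 nM RECQ1T1 preincubated 15 min with compound in Tris pH 8.0 buffer with MgCl2, DTT, Tween-20 and 2.5 ug/ml poly(dI-dC); started with 200 nM TAMRA/BHQ-2 forked duplex and 2 mM ATP. Unwinding read as fluorescence (525/598 nm), two reads 2 h apart.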
KDM4E inh: inhibitors of human JMJD2E histone demethylase; B2RXH2; JMJD2E catalytic domain, FDH-coupled NADH fluorescence (FDH is formaldehyde dehydrogenase); Potency, µM (titrated, usually from 57.1 µM), for the others: top-dose activity change, negative = inhibition, usual class: inhibitors; hit rate 1.6% among 230,000; active = well fitted inhibition curve with a large enough effect, not every such curve was filed as active; inconclusive = small, poorly fitted or top-dose-only effect, or another doubt; inactive = no such curve, though single readings can be large or run the other way;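 also: 0% = wells with enzyme and -100% = buffer wells without enzyme; nearly all actives have a fitted effect of over 50% in size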
APE1 dye cs: DNA dye displacement counter-screen activity; shares compounds with APE1 inh-1; DNA fluorescent dye displacement counterscreen, fluorescence; Potency, µM (doses to about 28.5 µM), for inactives: at the highest dose activity change, negative = inhibition, hits mostly inhibitors; hit rate 7% among 480; AID 2564;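 also: loss of thiazole orange fluorescence as the dye is displaced from duplex DNA; 0% = ThO with dsDNA and no compound and -100% = ThO without dsDNA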
Endo IV inh: Endo IV (E. coli) inhibition counter-screen. Potency, µM (doses to about 27.1 µM), for the others: top-dose activity change, negative = inhibition, usual class: inhibitors. E. coli Endo IV, fluorogenic AP-site DNA cleavage. AID 2565. hit rate 4% among 560. shares compounds with APE1 inh-1;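 also: plate controls were uninhibited enzyme wells for no effect and no enzyme buffer wells for full effect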
APE1 inh-2: confirmation of inhibitors of human APE1 endonuclease; shares compounds with APE1 inh-1; purified APE1, fluorogenic abasic-site DNA cleavage; Potency, µM (titrated, usually from 57.1 µM), for inactives: at the top dose activity change, negative = inhibition, usual class: inhibitors; hit rate 44% among 750; also: nearly all actives have a fitted effect of over 30% in size
APE1 FP inh: displaces DNA from human APE1 in FP assay; hit rate 7% among 480; shares compounds with APE1 inh-1; Potency, µM (series often up to 28.5 µM), inactives show at the top dose activity, negative = inhibition, most hits filed as inhibitors; APE1 binding to TAMRA-labelled double-stranded DNA, fluorescence polarization displacement
* = called active by the depositor; [ ] = remark or other dose. Unless noted, calls follow the shape of the dose curve; as a rule, active = well fitted curve in the direction sought with a large enough effect; inconclusive = small, poorly fitted or top-dose-only effect, or another doubt; inactive = no such curve, though single readings can be large; an effect the other way counts as inactive or inconclusive. Unless noted, % is scaled to controls: 0 for no effect and ±100 for the full control effect; potency is read from the fitted curve at half-maximal effect.

What do the screens show for `c1csc(CNc2ccc(N3CCOCC3)cc2)c1`?
APE1 inh-1: 33.0%

Results for O=C1CCC[C@H]2OC12[C@@H](O)CCc1ccccc1 (stereo partly drawn) ?
BLM inh: -0.8%[12.4 µM]; APE1 inh-1: -5.0%[12.4 µM]; RECQ1 helicase: 18.5%[11.5 µM]

Results for CCCN(CCC)C(=O)Cc1ccc(F)cc1 ?
PKM2 activator: 0.5%; BLM inh: 0.6%; APE1 inh-1: -8.9%; RECQ1 helicase: inactive; KDM4E inh: -0.9%; APE1 inh-2: inconclusive

What do the screens show for `Cc1ccc(C(=O)N2CCC(c3c[nH]c4ccccc34)(c3c[nH]c4ccccc34)CC2)cc1`?
BLM inh: -7.9%

How did CCNc1nc(NCC)n2c(SCC(=O)Nc3ccccc3Cl)nnc2n1 do in these assays?
APE1 inh-1: -12.3%

Results for Cc1cccc(OC(=O)Cn2c(C(F)(F)F)nc3ccccc32)c1 ?
PKM2 activator: 1.6%; BLM inh: -1.9%; APE1 inh-1: 35.5µM*; RECQ1 helicase: -0.1%; KDM4E inh: -17.0%; APE1 dye cs: -5.9%; Endo IV inh: 2.5%; APE1 inh-2: inconclusive; APE1 FP inh: -89.6%

Results for O=C(O[C@@H]1OC2COC(=O)c3cc(O)c(O)c(O)c3-c3c(cc(O)c(O)c3O)C(=O)O[C@@H]([C@H]1O)[C@@H]2O)c1cc(O)c(O)c(O)c1 ?
PKM2 activator: 9.1%; BLM inh: 5.62µM*; APE1 inh-1: 0.0708µM*; RECQ1 helicase: -28.5%; KDM4E inh: -2.0%; APE1 dye cs: -6.8%; Endo IV inh: 110.9%; APE1 inh-2: 0.0501µM*; APE1 FP inh: inconclusive

How did CN(CC(=O)NC(=O)NCc1ccco1)Cc1nc2ccccc2c(=O)[nH]1 do in these assays?
PKM2 activator: 0.9%; BLM inh: inconclusive; APE1 inh-1: 20µM*; RECQ1 helicase: -29.9%; KDM4E inh: -2.0%; APE1 dye cs: inconclusive; Endo IV inh: 9.4%; APE1 inh-2: inconclusive; APE1 FP inh: inconclusive

Results for CCOc1ccc(Cn2c(CNS(=O)(=O)c3ccc(C(C)(C)C)cc3)nc3cccnc32)cc1 ?
BLM inh: -9.3%

Results for OC[C@@H]1O[C@H](OC2[C@@H](O)[C@@H](O)C(O)O[C@@H]2CO)[C@H](O)[C@@H](O)[C@@H]1OC1O[C@H](CO)[C@@H](O)[C@H](O)[C@@H]1O (stereo partly drawn) ?
BLM inh: -0.6%; APE1 inh-1: -4.2%; RECQ1 helicase: 3.8%

How did CCOC(=O)CCN1C(=O)[C@@H]2[C@H]3C(=CC[C@H]2C1=O)C(=O)[C@H]1O[C@H]1[C@H]3O do in these assays?
BLM inh: -1.4%[12.4 µM]; APE1 inh-1: inconclusive; RECQ1 helicase: 20.0%[11.5 µM]

How did C[C@H]1C=CC(=O)C[C@H]1c1c(F)cccc1Cl do in these assays?
BLM inh: 3.7%; APE1 inh-1: -3.6%; RECQ1 helicase: inactive

How did CC(C)NC(=O)/C(=C\c1cccc([N+](=O)[O-])c1)NC(=O)c1ccccc1 do in these assays?
PKM2 activator: -8.1%; BLM inh: -2.3%; APE1 inh-1: 12.0%; RECQ1 helicase: inactive; KDM4E inh: 12.9%
